# GLS inh: glutaminase GLS (human) inhibition; O94925; GLS enzymatic activity, qHTS titration; Potency, µM (doses to about 45.5 µM), for the others: at the highest dose activity change, negative = inhibition, most hits filed as inhibitors; hit rate 0.21% among 410,000; further: on the % scale 0 is the no-effect control and ±100 the full control effect
#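 Human kidney-isoform GLS in 45 mM KH2PO4 pH 8.2, 0.02% Tween-20, with compound, started with 1mM L-Glutamine (added stock). Glutamate oxidase/HRP/Amplex red coupled fluorescence read at start and after 30 min at RT.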
# BAZ2B block: inhibitors of human BAZ2B bromodomain; Q9UIF8; AlphaScreen BAZ2B-H3K14Ac peptide displacement; Potency, µM (titrated, usually from 114 µM), for the others: at the highest dose activity change, negative = inhibition, most hits filed as inhibitors; hit rate 4.4% among 360,000; further: on the % scale 0 is the no-effect control and ±100 the full control effect; nearly all actives have a fitted effect of over 60% in size
#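 AlphaScreen displacement: compounds (up to 110uM) incubated 30 min at room temperature with a preformed 50 nM BAZ2B/50 nM biotinylated H3K14Ac peptide complex in PBS pH 7.4 with Tween-20. Donor and acceptor beads at 10 ug/mL final added, 20 min light-protected before reading.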
# HP1b chromo inh: blocks HP1-beta chromodomain binding to methylated histone tails. hit rate 0.56% among 390,000. Potency, µM (series often up to 114 µM), for the others: top-dose activity change, negative = inhibition, most hits filed as inhibitors. AlphaScreen HP1-beta / biotin-H3K9me3 peptide binding. AID 540317; further: nearly all actives have a fitted effect of over 70% in size
# Target sequence (P83916 whole entry, looked up): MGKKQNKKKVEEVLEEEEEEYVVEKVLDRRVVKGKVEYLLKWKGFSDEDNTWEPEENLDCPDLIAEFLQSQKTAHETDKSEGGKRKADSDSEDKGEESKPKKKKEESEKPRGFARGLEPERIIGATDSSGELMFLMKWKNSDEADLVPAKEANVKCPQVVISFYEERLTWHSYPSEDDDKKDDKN
#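 HP1-beta protein (50 nM final) preincubated 30 min at room temperature with biotinylated H3(1-18)K9me3 peptide (50 nM) in PBS pH 7.4, 0.01% Tween-20, then compound added for 30 min. AlphaScreen streptavidin donor/nickel chelate acceptor beads (10 ug/mL final), 30 min dark, luminescence read.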
# G9a block: G9a (human) methyltransferase inhibition; Q96KQ7; G9a H3K9 monomethylation, AlphaScreen, 2 h; Potency, µM (series often up to 102 µM), for inactives: top-dose activity, negative = inhibition, most hits filed as inhibitors; hit rate 8.8% among 350,000; further: on the % scale 0 is the no-effect control and ±100 the full control effect; nearly all actives have a fitted effect of over 75% in size
# Target sequence (Q96KQ7 913-1193 limits assumed): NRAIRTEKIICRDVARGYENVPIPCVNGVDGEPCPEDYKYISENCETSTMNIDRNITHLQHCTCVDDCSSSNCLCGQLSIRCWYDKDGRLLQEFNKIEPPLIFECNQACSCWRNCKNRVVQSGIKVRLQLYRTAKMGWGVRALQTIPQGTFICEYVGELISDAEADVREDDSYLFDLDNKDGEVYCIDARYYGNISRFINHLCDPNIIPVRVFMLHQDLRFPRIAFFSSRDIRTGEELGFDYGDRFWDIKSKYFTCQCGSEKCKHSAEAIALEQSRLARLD
#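 G9a (20 nM) preincubated 15 min RT with compounds, then 500 nM biotinylated H3K9 peptide and 20 uM SAM added; 2 h RT reaction. Monomethyl-H3K9 product detected by AlphaScreen with anti-H3K9me1 antibody, streptavidin donor and anti-rabbit IgG acceptor beads.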
# JMJD2A Tudor inh: inhibitors of human JMJD2A Tudor domain | O75164 | hit rate 4.4% among 390,000 | AID 504339 | Potency, µM (top dose mostly 114 µM), without a hit: at the highest dose activity change, negative = inhibition, actives largely listed as inhibitors | AlphaScreen JMJD2A-Tudor / H3K4me3 peptide binding; further: on the % scale 0 is the no-effect control and ±100 the full control effect; nearly all actives have a fitted effect of over 50% in size
# An asterisk follows results filed as active; ? = inconclusive; nt = no result shown; [ ] = another dose, or the depositor's remark. An excerpt weighted towards active compounds, which were near 10% of everything screened. The call rests on the fitted dose curve; in most records, active means well fitted curve in the direction sought with a large enough effect; inconclusive means small, poorly fitted or top-dose-only effect, or another doubt; inactive means no such curve, though single readings can be large; an effect the other way counts as inactive or inconclusive. Potency means the concentration at half of the fitted maximal effect.
SMILES,GLS inh,BAZ2B block,HP1b chromo inh,G9a block,JMJD2A Tudor inh
CC1=CC(=C(C#N)C#N)c2ccccc2N1C,-2.6%,-12.9%,20.3%,5.8%,-24.8%
CCn1c(C(=O)N2CCC(C(=O)N3CCN(c4ccccn4)CC3)CC2)cc2sccc21,7.6%,-25.0%,17.2%,-12.9%[59 µM],-25.9%
Cc1cccc(C)c1OCC(=O)N(Cc1ccc(Cl)cc1)CC1CCCO1 (stereo not given),-3.8%,42.1%,53.6%,15.8%[59 µM],11.9%
CCC(=O)N(C)/C=C1\Sc2ccccc2C1=O,14.9%,56.2µM*,32.3%,?,-20.5%[11.4 µM]
CN(C)c1ccc(CNc2nc(-c3ccco3)nn2C(=O)c2cccc([N+](=O)[O-])c2)cc1,2.1%,35.5µM*,?,7.94µM*,44.7µM*
NN1C(=O)NC(c2ccccc2)(c2ccccc2)C1=O,1.4%,-5.1%,29.2%,8.1%[59 µM],25.1µM*
Cc1ccccc1NC(=O)CSc1nc(-c2ccccc2)cn1-c1ccccc1F,1.3%,?,-16.8%,11.2µM*,?
Fc1ccc(-c2nc(-c3cccs3)c(-c3cccs3)[nH]2)cc1,3.6%,-3.8%,13.5%,-6.1%[59 µM],-16.7%
COc1ccc(/C=N/NC(=O)CCn2cnc(-c3ccccc3)c2-c2ccccc2)cc1,3.5%,25.1µM*,?,?,20µM*
Brc1ccc(-c2csc(NNC3=NCCCCC3)n2)cc1,-2.0%,35.5µM*,-22.3%,12.6µM*,?
C=CCNc1oc(-c2cccs2)nc1S(=O)(=O)c1ccccc1,?,-29.9%,11.8%,23.7%[12.7 µM],-8.4%
O=C(O)c1c2c(nc3ccc(S(=O)(=O)N4CCC(C(=O)NC5CCCC5)CC4)cc13)CCCCC2,8.9%,-5.7%,21.1%,?,-24.8%
CN1CCCN(C(=O)c2cc(-c3ccc(Cl)c(Cl)c3Cl)nc3ccccc23)CC1,6.9%,?,24.6%,-46.3%,-18.8%
Cc1ccc(S(=O)(=O)NN=C2CCC(C(C)(C)C)CC2)cc1[N+](=O)[O-] (stereo not given),6.1%,-2.4%,33.5%,35.5µM*,-14.5%[57.1 µM]
COc1ccc2c(CC(=O)OCC(=O)N(C)c3c(N)n(Cc4ccccc4)c(=O)[nH]c3=O)coc2c1,4.2%,nt,12.3%,nt,-9.8%
CCCCN1C(=O)/C(=C2\SC(N3CCCCC3)=NC2=O)c2ccccc21,-4.8%,-84.4%,15.8µM*,15.8µM*,56.2µM*
COc1ccc(NC(=O)c2c[nH]c(=O)n(-c3ccc(C)c(C)c3)c2=O)cc1OC,-0.3%,-0.6%,40.8%,-8.2%,-15.6%
COCCN(C(=O)Cc1cccs1)C(C(=O)NC1CCCC1)c1ccc(OC)c(OC)c1 (stereo not given),0.7%,-14.3%,38.0%,16.7%,-12.7%
O=C(c1ccco1)N1CCN(C(=O)c2cccc3c2C(=O)N(Cc2cccnc2)C3)CC1,0.9%,22.7%,25.7%,?,-12.7%
COc1cccc(CNC(C)C(=O)Nc2ccc3c(c2)OCCO3)c1 (stereo not given),0.0%,?,?,44.7µM*,3.16µM*
CCCc1cc(SCC(=O)Nc2c(C)n(C)n(-c3ccccc3)c2=O)n2c(nc3ccccc32)c1C#N,-0.5%,28.5%,43.4%,7.94µM*,27.0%
CSc1n[nH]c(=O)n1-c1cccc(Cl)c1,-2.8%,1.2%,17.1%,11.1%,7.3%
Cc1ccc(OCC(=O)NN=C2c3ccccc3-c3ccccc32)cc1,-15.0%,-1.1%,-9.3%,10.2%[59 µM],?
Cc1ccc(NC(=O)c2[nH]cnc2C(=O)NN)cc1,13.1%,?,46.0%,21.2%,?
CCc1cccc(CC)c1NC(=O)CSc1nnc(C(C)C)n1CC,-8.5%,-11.0%,7.6%,-0.1%[12.7 µM],-28.7%
SMILES,GLS inh,BAZ2B block,HP1b chromo inh,G9a block,JMJD2A Tudor inh
O=C(O)c1cccc(NC(=S)N/N=C/c2ccccc2OCc2ccc(Br)cc2)c1,55.8%,50.1µM*,?,?,50.1µM*
CCOc1ccc(CN2CCNC(=O)C2CC(=O)NCCc2nc(C)c3c(n2)CCC3)cc1 (stereo not given),-5.4%,-6.7%,21.5%,15.0%[12.7 µM],-16.0%
N#Cc1ccc2c(c1)C[C@]1(c3ccsc3)Oc3c(c(=O)oc4ccccc34)C2O1,nt,12.6µM*,nt,6.5%[2.33 µM],nt
O=C1CC(SCc2nc3ccccc3[nH]2)C(=O)N1c1ccc(Cl)cc1 (stereo not given),-5.7%,-0.5%,43.3%,17.8µM*,-15.7%
COc1ccc(NC(=O)C2CC(=O)OC23CCCCC3)cc1 (stereo not given),-1.6%,-6.0%,18.9%,13.3%[59 µM],6.8%
CC(C)c1cccc(OCCN2CCCC2)c1,2.4%,?,?,31.6µM*,35.5µM*
O=[N+]([O-])c1ccc(N/N=C/c2ccccc2)c(F)c1,1.0%,8.8%,38.4%,18.1%[59 µM],-5.0%
O=C(O)C(Cc1c[nH]c2ccccc12)NS(=O)(=O)c1ccc(Br)cc1 (stereo not given),22.5%,-20.7%,?,?,28.2µM*
COc1cccc2c(SCC(=O)N/N=C/c3ccc(O)c(O)c3)cc(C)nc12,?,?,-2.7%,35.5µM*,?
C#CCOCCOCCOCCNc1nc(N2CCN(C(=O)[C@H](C(C)C)n3cc(CCO)nn3)CC2)nc(N2CCN(C(=O)[C@H]([C@@H](C)CC)n3cc(CCCCN)nn3)CC2)n1,6.2%,-34.1%,28.5%,50.1µM*,-26.8%
Clc1ccc2c(c1)-c1ccccc1C1=NCCN12,-4.3%,nt,nt,nt,nt
O=C(CNCc1ccccn1)Nc1cc(C(F)(F)F)ccc1N1CCOCC1,-1.3%,44.7µM*,16.5%,-0.5%,44.7µM*
O=C(N/N=C/C(Cl)=C/c1ccc([N+](=O)[O-])cc1)C(=O)Nc1ccc(C(=O)O)cc1,9.8%,?,?,50.1µM*,-33.8%[11.4 µM]
Cc1cccc(NC(=S)N/N=C/c2cccc(O)c2)c1C,18.0%,-29.3%,18.7%,1.3%,-13.0%
CS(=O)(=O)c1ccc(-c2nnc(NC(=O)c3ccc(S(=O)(=O)N4CCCC4)cc3)o2)cc1,-0.3%,?,43.3%,5.7%[2.33 µM],-25.3%
Cn1c(SCc2nc3ccccc3[nH]2)nnc1-c1cnccn1,6.7%,9.7%,15.4%,4.7%,-20.7%
Cc1cc(C)n2nc(SCCCC(=O)c3ccc(F)cc3)nc2n1,-8.7%,-10.0%,12.3%,50.1µM*,-23.9%
COc1cc(NC(=O)CN2C(=O)c3ccccc3S2(=O)=O)cc(OC)c1,1.3%,7.3%,18.6%,2.6%[2.33 µM],-23.2%
O=C(/C=C/c1ccccc1)OCC(=O)c1c[nH]c2ccccc12,-14.9%,nt,26.9%,nt,-5.5%
CCOC(=O)c1c(NC(=O)C2C3C=CC(C3)C2(C)C(=O)O)sc2c1CCCC2 (stereo not given),1.7%,56.2µM*,3.6%,-14.9%[59 µM],-34.2%
N#C/C(=N\Nc1cccc(Cl)c1)C(=O)c1ccccc1,17.0%,44.7µM*,?,25.1µM*,?
CC(=O)Oc1ccc(C#C/C=C2\c3ccccc3C(=O)N2c2ccccc2)cc1,-2.2%,nt,24.8%,nt,-28.3%
